Assay [1] is described as follows: qHTS assay to identify small molecule agonists of the estrogen receptor alpha (ER-alpha) signaling pathway in the presence of an antagonist - cell viability counter screen (AID 1259386).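 Further: cells exposed to compounds for 22 h at 37 °C before the viability read; nearly all actives have a fitted effect of over 30% in size.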 Further: potency means the concentration at half of the fitted maximal effect. In short, it runs like this:
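The test measures whether compounds kill ER-alpha reporter cells (VM7Luc4E2) under antagonist co-treatment (ICI-182,780, 10.0nM). Fluorescence from CellTiter-Fluor is read after a 22hr exposure.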
In general terms: In qHTS, concentration-response curves come from the screen itself.

Assay [2] addresses Progesterone receptor (Homo sapiens) (UniProt P06401). In words: qHTS assay to identify small molecule agonists of the progesterone receptor (PR) signaling pathway (AID 1346784; calls by dose curve; further: nearly all actives have a fitted effect of over 30% in size). In short, it runs like this:
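Agonist qHTS: compounds pinned onto 3,000 PR-UAS-bla HEK 293T cells per well in charcoal-stripped serum medium, 16hr at 37C, then beta-lactamase activity measured by LiveBLAzer FRET fluorescence after 2 hours at room temperature.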

The nature of assay [3]: qHTS assay to identify small molecule antagonists of the progesterone receptor (PR) signaling pathway - cell viability counter screen (AID 1346798). Further: nearly all actives have a fitted effect of over 50% in size. Further: potency means the concentration at half of the fitted maximal effect. In short, it runs like this: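 Cytotoxicity read as CellTiter-Glo luminescence (30 min, room temperature) in the same wells as the beta-lactamase readout. HEK293T PR-UAS-bla cells in charcoal-stripped 2% FBS received compound and R5020, then 16 h at 37C, 5% CO2.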

Assay [4] can be described thus: qHTS assay to identify small molecule agonists of the progesterone receptor (PR) signaling pathway - cell viability counter screen (AID 1346799; calls by dose curve; further: nearly all actives have a fitted effect of over 45% in size; further: potency means the concentration at half of the fitted maximal effect). Summed up:
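Cytotoxicity measured by CellTiter-Glo luminescence (30 min, RT) in the same wells as the PR beta-lactamase agonist read. Those HEK293T cells had 16 h compound treatment at 37 C in 2% charcoal-stripped FBS medium.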

A short description of assay [5]: qHTS assay to identify small molecule antagonists of the TGF-beta/Smad signaling pathway - cell viability counter screen (AID 1346824). Further: nearly all actives have a fitted effect of over 50% in size. Summed up:
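SBE-bla HEK 293T cells, incubated overnight, then compound plus 0.25 ng/mL TGF-beta1 (stock added) for 5 hr at 37 C. Viability was read in the same wells by CellTiter-Glo luminescence after 30 min at room temperature.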

Assay [6] is described as follows: qHTS assay to identify small molecule agonists of the TGF-beta/Smad signaling pathway - cell viability counter screen (AID 1346829). Further: top concentration of the series differs between compounds; nearly all actives have a fitted effect of over 45% in size. Summed up:
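Here the cytotoxicity of library compounds is measured in SBE-bla HEK 293T cells treated for 5 hr, using CellTiter-Glo added to wells already read for the beta-lactamase reporter.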

Assay [7] deals with Thyrotropin-releasing hormone receptor (Homo sapiens) (UniProt P34981). Description: qHTS assay to identify small molecule antagonists of the thyrotropin-releasing hormone receptor (TRHR) signaling pathway (AID 1346877; active means well fitted inhibition curve with a large enough effect in the repeat runs, not every such curve was filed as active; further: series mostly up to about 51 µM). Summed up:
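Overnight-plated (18 h, 37 °C) HEK293 cells expressing TRHR were dye-loaded 2 h, treated with compound, then stimulated with TRH at 1 nM final. Fluorescence intensity was captured every second for 3 min.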

For assay [8] the target is unchanged. Description: qHTS assay to identify small molecule agonists of the thyrotropin-releasing hormone receptor (TRHR) signaling pathway (AID 1346891; calls by dose curve; further: series mostly up to about 58 µM). In short, it runs like this: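 Agonist-mode intracellular calcium readout: kinetic fluorescence over 3 min at 1 s intervals after compound addition to TRHR-HEK293 cells (18 h seeded, 2 h dye-loaded at 37 C). Fifteen concentrations, triplicates.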

Assay [9] is described as follows: Human pregnane X receptor (PXR) small molecule agonists, qHTS cell viability counter screen (AID 1346977). Further: nearly all actives have a fitted effect of over 50% in size. Further: potency means the concentration at half of the fitted maximal effect. In short, it runs like this:
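Same-well viability read: CellTiter-Fluor added after 23 hr compound exposure, fluorescence measured 1 hr later. Cells were PXR-Luc HepG2 seeded at 2,000/well in 5% charcoal-stripped FBS medium, rested 5 hr before dosing at 37 C.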

A short description of assay [10]: Caspase-3/7 induction in CHO-K1 cells by small molecules, qHTS cell viability counter screen (AID 1346979). Further: nearly all actives have a fitted effect of over 35% in size. Further: potency means the concentration at half of the fitted maximal effect. In short, it runs like this: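 Cytotoxicity counter screen: CellTiter-Fluor added to compound-treated wild-type CHO-K1 cells at 16 h (37C, 5% CO2), fluorescence measured 1 h later; same wells as caspase-3/7 measurement.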
A short description of assay [11]: Caspase-3/7 induction in CHO-K1 cells by small molecules, qHTS assay (AID 1346980). Further: nearly all actives have a fitted effect of over 15% in size. Summed up: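 Wild-type CHO-K1 cells exposed to compounds for 17hr at 37 C, 5% CO2. Caspase-3/7 activity then measured by Caspase-Glo 3/7 luminescence after 30min at room temperature.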
Assay [12] addresses Nuclear receptor subfamily 1 group I member 2 (Homo sapiens) (UniProt O75469). Description: Human pregnane X receptor (PXR) small molecule agonists, qHTS assay (AID 1346982). Further: nearly all actives have a fitted effect of over 35% in size. Further: potency means the concentration at half of the fitted maximal effect. In short, it runs like this:
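Stable HepG2 line reporting PXR-mediated CYP3A4 expression via luciferase. Treatment: 24 hr with compounds in DMSO at 37 C. Detection: ONE-Glo luminescence.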

For assay [13] the target is unchanged. In words: CYP3A4 induction through human pregnane X receptor (PXR) by small molecules, qHTS assay (AID 1346984). Further: nearly all actives have a fitted effect of over 40% in size. Further: potency means the concentration at half of the fitted maximal effect. In short, it runs like this:
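After 24 h at 37C with compound, DPX-2 cells (HepG2, co-transfected PXR response element and CYP3A4 promoter-luciferase) got 3uM final P450-Glo Luciferin-IPA for 3 h; One-Glo luminescence followed.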

The target of assay [14] is Progesterone receptor (Homo sapiens) (UniProt P06401). In words: qHTS assay to identify small molecule antagonists of the progesterone receptor (PR) signaling pathway (AID 1346795; active means well fitted inhibition curve with a large enough effect in the signal ratio in the repeat runs, not every such curve was filed as active; the % refers to the signal ratio). Summed up: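 Antagonist mode with agonist R5020 at 1 nM final and 16 hr incubation at 37C. Reporter was beta-lactamase driven by UAS in HEK293T (PR-UAS-bla), 2% charcoal-stripped serum; signal from LiveBLAzer FRET substrate, 2 hr at room temperature.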
Chain of Progesterone receptor (Homo sapiens) (P06401 whole entry, looked up): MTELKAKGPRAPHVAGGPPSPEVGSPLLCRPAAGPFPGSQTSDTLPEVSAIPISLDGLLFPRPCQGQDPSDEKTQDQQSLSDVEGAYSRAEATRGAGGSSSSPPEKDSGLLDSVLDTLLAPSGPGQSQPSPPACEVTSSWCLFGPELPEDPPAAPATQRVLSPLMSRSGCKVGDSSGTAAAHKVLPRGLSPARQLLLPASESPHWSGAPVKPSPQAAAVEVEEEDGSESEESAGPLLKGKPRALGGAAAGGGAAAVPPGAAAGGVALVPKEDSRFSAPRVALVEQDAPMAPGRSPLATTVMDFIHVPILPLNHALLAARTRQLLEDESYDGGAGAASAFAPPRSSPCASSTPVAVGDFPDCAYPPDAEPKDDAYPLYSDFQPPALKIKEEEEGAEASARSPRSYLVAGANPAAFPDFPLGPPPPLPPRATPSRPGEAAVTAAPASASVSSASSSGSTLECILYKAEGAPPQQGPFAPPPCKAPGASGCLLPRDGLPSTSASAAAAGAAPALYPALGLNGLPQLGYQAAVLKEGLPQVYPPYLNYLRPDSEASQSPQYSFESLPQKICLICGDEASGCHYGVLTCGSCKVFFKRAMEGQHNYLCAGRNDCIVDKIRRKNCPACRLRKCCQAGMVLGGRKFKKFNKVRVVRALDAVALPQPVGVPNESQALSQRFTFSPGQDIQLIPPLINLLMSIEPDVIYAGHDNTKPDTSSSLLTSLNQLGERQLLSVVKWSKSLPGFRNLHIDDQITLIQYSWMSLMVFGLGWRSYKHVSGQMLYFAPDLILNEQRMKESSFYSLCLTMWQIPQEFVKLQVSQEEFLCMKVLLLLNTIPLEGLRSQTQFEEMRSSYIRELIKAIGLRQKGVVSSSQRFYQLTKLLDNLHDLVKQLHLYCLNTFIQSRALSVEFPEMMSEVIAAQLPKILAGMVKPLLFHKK

Assay [15] can be described thus: qHTS assay to identify small molecule agonists of the TGF-beta/Smad signaling pathway (AID 1346859; active means well fitted activation curve with a large enough effect in the signal ratio in the repeat runs, not every such curve was filed as active; the % refers to the signal ratio; further: series mostly up to about 77 µM). Summed up: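 Fluorescence (ex 405 nm; em 460 and 530 nm) was read 2 h after LiveBLAzer FRET substrate at RT. The preceding compound treatment of overnight-plated SBE-bla HEK293T cells lasted 5 h at 37 C.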
Assay [16] is described as follows: Caspase-3/7 induction in HepG2 cells by small molecules, qHTS assay (AID 1346978). Further: nearly all actives have a fitted effect of over 15% in size. In short, it runs like this:
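Wild-type HepG2 cells, 2,000/well, settled 5 hr at 37 C and 5% CO2, then compound-treated for 17 hr; caspase-3/7 activity read by luminescent Caspase-Glo 3/7 after 30 min at room temperature.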

In assay [17] the target is Nuclear receptor subfamily 1 group I member 2 (Rattus norvegicus) (UniProt Q9R1A7). Description: Rat pregnane X receptor (rPXR) activation by small molecules, qHTS assay (AID 1346983). Further: nearly all actives have a fitted effect of over 20% in size. The note with it: rPXR luciferase reporter cells, One-Glo luminescence, 24 h; max activation: hits give high values. Summed up:
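Cell-based rPXR activation assay: rPXR cells, 2,000 per well, rested 5hr at 37 C, then exposed to compounds in DMSO for 24 hr at 37 C. Luciferase activity read by One-Glo luminescence after 30 min at room temperature.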

The target in assay [18] is Nuclear receptor subfamily 1 group I member 2 (Homo sapiens) (UniProt O75469). Description: Human pregnane X receptor (PXR) activation by small molecules, qHTS assay (AID 1346985). Further: nearly all actives have a fitted effect of over 40% in size. Summed up: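 DPX-2 cells (HepG2 co-transfected with a PXR response element and a CYP3A4-promoter luciferase construct) were seeded at 2,000 per well, rested 5 hr at 37C, then exposed to DMSO-dissolved compounds for 24 hr. Activation was read as luciferase luminescence.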
Chain of Nuclear receptor subfamily 1 group I member 2 (Homo sapiens) (O75469 whole entry, looked up): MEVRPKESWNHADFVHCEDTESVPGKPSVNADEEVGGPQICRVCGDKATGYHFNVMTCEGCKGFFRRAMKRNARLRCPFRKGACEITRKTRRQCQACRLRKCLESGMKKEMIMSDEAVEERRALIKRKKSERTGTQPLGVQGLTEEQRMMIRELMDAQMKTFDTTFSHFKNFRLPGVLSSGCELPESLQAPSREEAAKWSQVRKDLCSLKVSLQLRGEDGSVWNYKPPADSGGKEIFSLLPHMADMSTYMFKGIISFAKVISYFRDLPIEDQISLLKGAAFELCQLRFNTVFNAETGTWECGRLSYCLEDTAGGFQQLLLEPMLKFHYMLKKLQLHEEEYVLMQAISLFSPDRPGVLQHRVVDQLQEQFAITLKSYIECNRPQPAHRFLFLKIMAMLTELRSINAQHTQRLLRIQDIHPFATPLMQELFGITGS

In assay [19] the target is Cytochrome P450 2D6 (Homo sapiens) (UniProt P10635). In words: Cytochrome P450 Family 2 Subfamily D Member 6 (CYP2D6) small molecule antagonists: luciferase reporter qHTS assay (AID 1671196). Further: nearly all actives have a fitted effect of over 50% in size. Further: potency means the concentration at half of the fitted maximal effect. Summed up:
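Chemicals tested for interference with CYP2D6 activity; proluciferin substrate, NADPH regeneration, 1 h at room temperature, luminescent detection.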
(In a reporter assay the amount or activity of a reporter protein is the signal.)

Assay [20] in a line: Caspase-3/7 induction in HepG2 cells by small molecules, qHTS cell viability counter screen (AID 1346981). Further: series mostly up to about 92 µM; nearly all actives have a fitted effect of over 30% in size. In short, it runs like this: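 Treatment of HepG2 cells with DMSO-delivered compounds ran 16 hr at 37 C following a 5-hr pre-incubation of 2,000 cells/well. CellTiter-Fluor fluorescence, read after 1 hr, served as the viability measure in a qHTS format.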

A number with no mark means an inactive call. Records with an inconclusive call do not appear. Active and inactive are the calls of the source. Unless noted, the call rests on the fitted dose curve; in most records, active means well fitted curve in the direction sought with a large enough effect in the repeat runs; inconclusive means weak or mixed curves; inactive means no such curve, though single readings can be large; an effect the other way counts as inactive or inconclusive.

These results are taken from PubChem BioAssay (Tox21).
On the % scale 0 is the no-effect control and ±100 the full control effect.

Chain of Cytochrome P450 2D6 (Homo sapiens) (P10635 whole entry, looked up): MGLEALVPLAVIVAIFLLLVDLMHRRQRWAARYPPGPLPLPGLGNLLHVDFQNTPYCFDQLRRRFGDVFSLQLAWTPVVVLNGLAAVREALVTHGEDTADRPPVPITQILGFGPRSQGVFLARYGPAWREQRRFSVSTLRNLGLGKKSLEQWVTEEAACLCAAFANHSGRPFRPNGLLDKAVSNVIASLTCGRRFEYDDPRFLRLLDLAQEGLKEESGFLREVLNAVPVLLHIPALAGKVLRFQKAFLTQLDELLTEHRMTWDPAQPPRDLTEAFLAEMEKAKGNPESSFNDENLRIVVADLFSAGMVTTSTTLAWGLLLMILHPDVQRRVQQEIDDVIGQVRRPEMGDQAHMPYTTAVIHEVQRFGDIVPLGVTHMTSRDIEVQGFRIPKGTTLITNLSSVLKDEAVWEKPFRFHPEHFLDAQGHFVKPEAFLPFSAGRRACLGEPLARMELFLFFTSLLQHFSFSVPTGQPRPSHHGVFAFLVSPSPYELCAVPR
Chain of Nuclear receptor subfamily 1 group I member 2 (Rattus norvegicus) (Q9R1A7 whole entry, looked up): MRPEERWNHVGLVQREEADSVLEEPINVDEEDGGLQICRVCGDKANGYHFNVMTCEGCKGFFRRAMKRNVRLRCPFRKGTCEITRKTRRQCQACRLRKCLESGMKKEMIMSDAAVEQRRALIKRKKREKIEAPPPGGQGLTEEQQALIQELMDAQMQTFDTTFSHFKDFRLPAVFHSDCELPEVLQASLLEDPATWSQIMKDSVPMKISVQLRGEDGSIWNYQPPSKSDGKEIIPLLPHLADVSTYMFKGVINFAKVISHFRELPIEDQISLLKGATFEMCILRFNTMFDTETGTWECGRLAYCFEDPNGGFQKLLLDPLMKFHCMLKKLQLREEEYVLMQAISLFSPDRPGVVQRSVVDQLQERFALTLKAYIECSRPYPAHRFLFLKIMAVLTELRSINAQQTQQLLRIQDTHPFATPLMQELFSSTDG
Chain of Thyrotropin-releasing hormone receptor (Homo sapiens) (P34981 whole entry, looked up): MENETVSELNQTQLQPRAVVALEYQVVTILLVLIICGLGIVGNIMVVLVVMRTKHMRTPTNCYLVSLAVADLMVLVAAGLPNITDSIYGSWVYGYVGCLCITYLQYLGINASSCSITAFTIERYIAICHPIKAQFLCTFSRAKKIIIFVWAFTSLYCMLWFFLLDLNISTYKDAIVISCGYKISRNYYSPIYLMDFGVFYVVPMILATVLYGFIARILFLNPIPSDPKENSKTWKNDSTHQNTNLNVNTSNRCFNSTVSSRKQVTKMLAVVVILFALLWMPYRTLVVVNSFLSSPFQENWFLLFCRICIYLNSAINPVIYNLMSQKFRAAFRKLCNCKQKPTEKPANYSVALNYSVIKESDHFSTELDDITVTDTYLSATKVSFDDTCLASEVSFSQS

Turning to `CCOC(=O)[C@H](CCc1ccccc1)N[C@H]1CCc2ccccc2N(CC(=O)O)C1=O`, the Potency result in assay [1], in assay [5], in [6], in [8] and in [11] was “inactive” throughout. Besides, the call in assay [2] and in assay [7] was inactive. The Potency is 21.1 µM (active) in assay [3]; 21.1 µM (active) in assay [4]; 26.6 µM (active) in assay [9]; 23.7 µM (active) in assay [10]; 23.7 µM (active) in assay [12]; 10 µM (active) in assay [13].
On to `NC(N)=N/N=C/c1c(Cl)cccc1Cl`, for which the Potency in assay [1] was 15 µM (active); in assay [9] it was 29.8 µM (active); in assay [10], 29.8 µM (active); in [19], 13.8 µM (active). Also, the compound was called inactive in assay [2], in [15], in [7] and in [16]. Also, the Potency result in assay [14], in assay [5], in [6], in assay [8], in [11] and in assay [12] was “inactive” throughout. Also, the Potency result in assay [13] and in assay [18] was “inactive” throughout. In assay [17], the max activation is -2.41%.
In the case of `CC(C)=CCCC(C)CC=O` (centres undefined), the Potency entry in assay [1], in assay [3], in assay [4], in [5], in [9] and in [10] was “inactive” each time. Further, in [11], the Potency result was “inactive”. The call in assay [2], in [15] and in assay [16] was inactive.
On to `COCCCCCCCCOCCC[Si](C)(O[Si](C)(C)C)O[Si](C)(C)C`, for which the Potency in assay [1] was 24.3 µM (active); in assay [9], 30.6 µM (active); in assay [10] it was 13.7 µM (active); in assay [12], 12.2 µM (active). Moreover, the result in assay [2], in assay [15], in assay [7] and in [16] was inactive. Further, the Potency result in [14], in [5], in [6], in assay [8], in [11] and in assay [19] was “inactive” in each case.
Turning to `CC(C(=O)O)c1ccc(C(=O)c2ccccc2)s1` (centres undefined), the Potency entry in assay [1], in [3], in [4], in assay [5], in [6] and in assay [8] was “inactive” each time. The Potency entry in assay [9], in assay [10], in assay [11], in assay [20], in assay [13] and in assay [18] was “inactive” each time. Moreover, the Potency entry in [19] was “inactive”. For the same compound, the outcome in assay [2] and in assay [7] was inactive. The Potency in [12] is 15 µM (active). The max activation in [17] was 13.7%.
On to `CCCCCCCCN(C)C`, for which the Potency entry in [1], in [3], in [4], in assay [5], in assay [6] and in assay [8] was “inactive” in each case. Also, the Potency result in assay [9], in assay [10], in assay [11], in assay [20], in assay [12] and in assay [19] was “inactive” each time. For the same compound, the result in assay [2], in assay [15], in [7] and in [16] was inactive.
For `CN(c1nccc(=O)[nH]1)C1CCN(c2nc3ccccc3n2Cc2ccc(F)cc2)CC1`, the Potency entry in assay [1], in assay [14], in assay [4], in assay [5], in [6] and in [8] was “inactive” in each case. Besides, the Potency entry in assay [9], in assay [11], in assay [20], in assay [13] and in assay [18] was “inactive” each time. The result in [2], in assay [15], in [7] and in [16] was inactive. Also, the max activation in assay [17] is -3.1%. In addition, in assay [19], the Potency was 12.3 µM (active).
